# Source: PubChem BioAssay AID1347076 (National Center for Advancing Translational Sciences (NCATS), 2019)
# About 13,000 (3.2%) of roughly 400,000 compounds were called active. Roughly 18% stayed inconclusive and do not appear here. The call rests on the fitted dose curve; in most records, active means well fitted cell-killing curve with a large enough effect; inconclusive means small, poorly fitted or top-dose-only effect, or effect the other way; inactive means flat fitted curve, though single readings scatter. What follows is part of a selection rich in actives, with near analogues and random picks from the rest.
# Assay: qHTS assay for MDR1-selective chemotherapeutics: Primary screen using the drug-selected MDR subline cells KB-V1; further: nearly all actives have a fitted effect of over 60% in size
# Settings: KB-V1 MDR cells viability, CellTiter-Glo, 72 h; series mostly up to 46.1 µM; activity change, negative = cytotoxicity: at the top concentration
# Procedure, shortened: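 Cytotoxicity via CellTiter-Glo luminescence after 72 h compound exposure at 37 degrees C. Cells: drug-selected KB-V1 line, DMEM phenol-red free plus 10% FBS. Compounds tested at multiple concentrations; normalized data fitted to concentration-effect curves.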
# On the % scale 0 is the no-effect control and ±100 the full control effect; potency means the concentration at half of the fitted maximal effect.
Compound,"activity change, negative = cytotoxicity",Potency
CCCNC(=O)c1ccccc1NC(=O)CSCc1ccc(OC)cc1,-14.4% (inactive),
COc1ccccc1N1CCN(C2C(=O)c3ccccc3N2C(C)=O)CC1 (stereo not drawn),1.8% (inactive),
O=C(c1ccccc1)N1CCN(c2cc(-c3ccccc3)nc3cc(-c4cccc(Cl)c4)nn23)CC1,-14.3% (inactive),
C[C@H](CO)N1C[C@H](C)[C@@H](CN(C)C(=O)C2CCCCC2)OCc2cnnn2CCCC1=O,0% (inactive),
O=C(NC1CCCCCC1)c1cccnc1Sc1ccc(Cl)cc1,2.94% (inactive),
Cc1ccc(O)c(NC(=O)c2cc(-c3ccc(F)cc3)no2)c1,0% (inactive),
CCOC(=O)c1c(NC(=O)CSc2nccc(=O)[nH]2)sc(C)c1C,-16.2% (inactive),
C[C@@H]1CN([C@H](C)CO)C(=O)CCCn2nncc2CO[C@@H]1CN(C)C(=O)OCc1ccccc1,-11% (inactive),
COc1cc(/C=N/NC(=O)c2ccoc2C)ccc1OCCN1CCCCC1,22.5% (inactive),
COc1cc(OC)c(/C=C/c2ccnc3ccccc23)c(OC)c1,-2.16% (inactive),
CC(NC(=O)c1ccccc1SCC(=O)N1CCCC1)c1ccccc1 (stereo not drawn),-20.8% (inactive),
O=C(Nc1ccc2c(c1)[C@@H]1C[C@@H](CC(=O)N3CCCCC3)O[C@@H](CO)[C@@H]1O2)NC1CCCCC1,3.39% (inactive),
CCCn1nc(NC(=O)C(C)C)c2cc3cc(OC)ccc3nc21,2% (inactive),
CCc1nn(CCCN2CCN(c3cccc(Cl)c3)CC2)c(=O)n1CCOc1ccccc1,,6.51 µM (active)
Cn1c(=O)c2cc(NC(=O)NCCc3cccs3)ccc2n1Cc1cccc(C(F)(F)F)c1,2.61% (inactive),
CCCNS(=O)(=O)c1ccc(CCC(=O)N2CCCC2)cc1,-7.52% (inactive),
CCN(CC)CCN(C)C(c1ccnc2ccccc12)c1nnnn1-c1ccc2c(c1)OCCO2 (stereo not drawn),-6.74% (inactive),
O=[N+]([O-])c1ccc(NCCCN2CCOCC2)c(Cl)c1,-4.73% (inactive),
CN(C)CCNC(=O)c1cccc(-c2cnc3c(NC=O)cc(-c4cccc(C(F)(F)F)c4)cn23)c1,,14.6 µM (active)
COC(=O)[C@]12CCCCC=C1N(Cc1ccccc1)C(=O)[C@H](CC(=O)NCc1ccc(C)o1)C2,-6.44% (inactive),
Cc1ccc([C@@H]2CC(=O)[C@@H]3CN(S(=O)(=O)c4ccc(C)cc4)[C@H](c4ccccc4F)C[C@@H]3N2S(=O)(=O)c2ccc(Cl)cc2)cc1,2.77% (inactive),
CC(=O)Nc1ccc(C=CC(=O)c2ccc([N+](=O)[O-])cc2)cc1,-4.54% (inactive),
Cc1ccc(S(=O)(=O)Cc2cc(-c3ccc(Cl)cc3)no2)cc1,-17.3% (inactive),
CCc1ccc(OCCCn2c(CCCNC(=O)C3CCCCC3)nc3ccccc32)cc1,-0.972% (inactive),
CCC(C)CN1C(=O)CN(S(C)(=O)=O)CC1(C)C(=O)Nc1ccc2c(c1)OCCO2 (stereo not drawn),-11.8% (inactive),
Cc1ccc(C(=O)NNC(=O)C(C)Oc2ccc3ccccc3c2)o1 (stereo not drawn),-25.8% (inactive),

Compound,"activity change, negative = cytotoxicity",Potency
COc1ccc(-c2c(C)cc3oc(=O)cc(-c4ccccc4)c3c2C)cc1F,-36% (inactive),
COc1ccc(Cn2c(=O)sc3ccccc32)cc1OC,,2.59 µM (active)
O=C(NCc1ccc(F)cc1)c1cc(C2CCCCN2C(=O)C2CCCCC2)on1 (stereo not drawn),-3.92% (inactive),
O=C(NCC(c1cccs1)N1CCOCC1)c1cc(-c2ccccn2)nc2ccccc12 (stereo not drawn),-21.1% (inactive),
COc1cc(NC(=O)c2ccccc2NS(=O)(=O)c2ccc(Cl)s2)cc(OC)c1,,10.3 µM (active)
c1ccc(CCN2CN=C(Nc3nc4ccccc4o3)NC2)cc1,,13 µM (active)
Cc1nc(C(F)(F)F)ccc1C(=O)N1CCC1(C)C(=O)NS(=O)(=O)c1ccccc1Cl (stereo not drawn),0.0203% (inactive),
CC1(C)Cc2cccc(OCC(N)=O)c2O1,5.68% (inactive),
CCNC(=O)C1(C)CCCN(Cc2noc(-c3ccccc3OC)n2)C1 (stereo not drawn),-12.7% (inactive),
CSC1=NN(c2ccccc2)CN(c2ccccc2)N1C,-10.4% (inactive),
CCc1nc2ccc(C(=O)NCCNC(C)=O)cn2c1N(CC)Cc1cccc(Br)c1,5.36% (inactive),
Cc1cccc(N2CCN(C(=O)c3cccc(S(=O)(=O)N4CCc5ccccc5C4)c3)CC2C)c1 (stereo not drawn),,2.59 µM (active)
COc1cc(OC)c2c(-c3cccc(-c4cccc(N)c4)c3)cc(=O)oc2c1,,7.31 µM (active)
C=C1C(=O)[C@]23C[C@H]1CCC2[C@@]1(C)C(C[C@@H]3O)[C@](C)(C(=O)O)CC[C@@H]1O (stereo partly drawn),-2.82% (inactive),
Fc1ccccc1COc1cccc2cccnc12,-13.5% (inactive),
CCOC(=O)c1c(NC(=O)CSc2cn(CCNC(=O)c3cccc(C(F)(F)F)c3)c3ccccc23)sc2c1CCC2,10.6% (inactive),
CC(C)CCn1c(CN(C)Cc2ccccc2)nc2c1c(=O)n(C)c(=O)n2C,,9.2 µM (active)
O=C1CC2(CCN(C(=O)COc3ccc(F)cc3)CC2)Oc2ccccc21,-11.3% (inactive),
Cc1ccc2cccc(NC(=O)C(C)Oc3ccc(C)c(C)c3)c2n1 (stereo not drawn),0.037% (inactive),
Cc1cccc(N2CCN(c3ccc(C(=O)O)cc3NC(=O)c3ccccc3F)CC2C)c1 (stereo not drawn),7.99% (inactive),
O=C(Nc1cc2ccccc2oc1=O)C1CCCCC1,13.7% (inactive),
O=C(CN1CCN(c2ccccn2)CC1)N1CCc2ccccc21,19.5% (inactive),
O=C(Nc1ccc2nc(SCC(=O)N3CCc4ccccc43)sc2c1)c1ccccc1F,4.97% (inactive),
COc1ccc(C(=O)c2oc3ccc(Br)cc3c2NC(C)=O)cc1,-12.6% (inactive),
CCOc1ccc2nc(N3CCCN(C(=O)Nc4ccccc4C)CC3)c(C#N)cc2c1,,18.4 µM (active)
COc1ccc(-c2cc3c(c4c2ccn4C)C2CCC3C2)cn1 (stereo not drawn),-1.27% (inactive),

Compound,"activity change, negative = cytotoxicity",Potency
O=C(COc1ccccc1F)NC1CC1,-1.57% (inactive),
COc1cccc(C(=O)Nc2cccnc2)c1OC,8.39% (inactive),
CCCc1c(C)nc2scc(-c3ccc(Cl)cc3)n2c1=O,-3.42% (inactive),
CC1CN(c2nc(Nc3ccccc3)nc(N)c2[N+](=O)[O-])CC(C)O1 (stereo not drawn),-8.14% (inactive),
O=C(CN1CCN(S(=O)(=O)c2ccc(F)cc2)CC1)NC1CC1,12.1% (inactive),
Cc1cc(C)c2nc3nc(C)cc(C)c3c(N)c2c1,,18.4 µM (active)
COc1ccc(-c2nn(-c3ccccc3)cc2C(=O)Nc2nccs2)cc1OC,-9.36% (inactive),
Cc1ccc(F)c(S(=O)(=O)NC(=O)C2(C)CCN2C(=O)CCc2cccs2)c1 (stereo not drawn),2.1% (inactive),
COCOc1cccc(CN2CCC(C)(Oc3ccc(SC)cc3)C2)c1 (stereo not drawn),-12.9% (inactive),
COc1ccc(OC)c(NC(=O)C2(C)CCN2C(=O)Cc2ccccc2)c1 (stereo not drawn),2.49% (inactive),
CNC(=O)c1sc(Nc2ccc(OCc3ccccc3)cc2)nc1C,,8.2 µM (active)
O=C(NC1CC1)c1cccc(Br)c1,7.99% (inactive),
CCN1CC(CN(C)Cc2nc(-c3ccc(Cl)cc3)no2)CC1=O (stereo not drawn),,16.4 µM (active)
O=C(NCc1cccnc1)c1cc(C2CCCN(C(=O)C3CCCCC3)C2)on1 (stereo not drawn),3.13% (inactive),
COc1ccc(NC2CCCN(C(=O)c3ccccc3-c3ncc[nH]3)C2)cc1 (stereo not drawn),18.4% (inactive),
O=C(CN1CCN(c2ccc(F)cc2)CC1)Nc1ccccc1,-0.53% (inactive),
O=C(CN1C(=O)NC(Cc2ccccc2)(Cc2ccccc2)C1=O)NCC1CCCCC1,,20.6 µM (active)
COc1ccc(CC(N)c2csc(NC(=O)NC(c3ccccc3)c3ccccc3)n2)cc1 (stereo not drawn),3.62% (inactive),
CC(=O)c1c(C)[nH]c(C(=O)COC(=O)c2cccs2)c1C,0% (inactive),
COc1cc(OC)c(NC(=O)c2nc(-c3ccncc3)no2)cc1Cl,7.86% (inactive),
O=C(CNCc1ccc(F)cc1)Nc1ccccc1-c1ccccc1,,13 µM (active)
Cc1nc2ccccc2c(=O)n1NC(=O)c1ccccc1,19.9% (inactive),
CCCCNC(=O)c1nc(C2CCN(S(=O)(=O)c3ccc(F)c(F)c3)CC2)oc1-c1cccc(C(F)(F)F)c1,-6.49% (inactive),
COc1ccc2[nH]c(C(=O)N3CCN(C)CC3)c(C)c2c1,13.6% (inactive),
OC[C@@H]1CN(Cc2ccc(-c3ccccc3)cc2)C[C@H](n2cnc3c(NC4CCCC4)ncnc32)O1,-23.1% (inactive),
COC(=O)Cc1[nH]n(-c2nc3ccccc3s2)c(=O)c1C(C)=Nc1ccc(OC)cc1,,9.2 µM (active)

Compound,"activity change, negative = cytotoxicity",Potency
COc1ccc(OC)c(NC(=O)C2CCCN2S(=O)(=O)c2ccc3c(c2)CC(C)N3C(C)=O)c1 (stereo not drawn),-6.15% (inactive),
CCOc1cc(-c2nnc(SCC(=O)NC3CCCC3)nc2-c2ccc(OC)c(OCC)c2)ccc1OC,3.85% (inactive),
O=[N+]([O-])c1ccc(CN2CC(N3CCC(c4ccccc4)CC3)CS2(=O)=O)cc1 (stereo not drawn),-9.02% (inactive),
Clc1ccc2nc(-c3ccccc3)nc(C(Cl)Cl)c2c1,,3.66 µM (active)
Cc1cccc(C)c1NC(=O)CN1CCN(c2ccc(F)cc2)CC1,0% (inactive),
O=C(NCc1ccc(F)cc1F)[C@@H]1CCCN1C(=O)[C@@H]1CCCN1C(=O)c1cccc(Cl)c1,-5.66% (inactive),
O=C(Nc1ccc(Br)cc1)c1ccc(Br)c(S(=O)(=O)NCc2ccccc2)c1,,13 µM (active)
Nc1nnc(SCC(=O)Nc2ccc3nc(SCC(=O)Nc4ccccc4)sc3c2)s1,,23.1 µM (active)
COc1ccc(/C=C(/NC(=O)c2ccccc2)C(=O)Nc2cccc(C(=O)O)c2)cc1,9.03% (inactive),
CCOC(=O)c1csc(NC(=O)c2ccc(S(=O)(=O)N3CCCC3)cc2)n1,14.3% (inactive),
COc1ccccc1NC(=O)CSc1nnc(CNC(=O)c2ccccc2F)o1,0% (inactive),
Cc1ccc(OCCC(=O)OCC(=O)N2c3ccccc3NC(=O)C2(C)C)cc1,6.74% (inactive),
C[C@@H]1CN([C@H](C)CO)S(=O)(=O)c2ccc(C#CC3CCCCC3)cc2O[C@H]1CN(C)C(=O)Cc1ccncc1,0% (inactive),
COc1ccc(C(=O)NC(=S)NNC(=O)c2c(-c3ccccc3)noc2C)cc1,,6.51 µM (active)
CCCC(=O)Nc1ccc2oc(-c3ccc(O)c(Br)c3)nc2c1,0% (inactive),
CCCCCc1c(-c2ccc(OC)c(OC)c2)ncn1CCc1ccccc1OC,,14.6 µM (active)
Cc1cccc(S(=O)(=O)N(C)C[C@H]2OCc3cnnn3CCCC(=O)N([C@@H](C)CO)C[C@H]2C)c1,6.43% (inactive),
NS(=O)(=O)c1ccc(CCNC(=O)CCCCCn2c(=O)[nH]c3ccccc3c2=O)cc1,22.6% (inactive),
CCCN(CCC)C(=O)Cn1c(=O)n(-c2ccc(Cl)cc2)c(=O)c2c3c(sc21)CCCCC3,7.14% (inactive),
CCCCCOC(=O)NCCOC(=O)Nc1ccc(C(=O)OCC)cc1,,16.4 µM (active)
O=C(NCc1nnnn1-c1ccc(Cl)cc1)c1ccc([N+](=O)[O-])o1,-15.6% (inactive),
COc1cccc(-c2cnc3c(NC(C)=O)cc(-c4cccc(NC(C)=O)c4)cn23)c1,3.14% (inactive),
Cc1nnc2n1N=C(c1ccccc1)CS2,7.55% (inactive),
CCn1c(SCC(=O)Nc2ccc(C)cc2)nc2nc3c(cc2c1=O)CCCC3,,0.651 µM (active)
Cc1ccc(NC(=O)c2cc3ccccc3o2)cc1,5.73% (inactive),
